# Bioassay records (PubChem)
# Sampled rows, rich in hits. Any-hit rate of the full collection: about 1.5%.
# PvdQ acylase – P. aeruginosa PvdQ acylase inhibition; purified PvdQ acylase, fluorescence plate reader; 340,000 tested, 0.063% active; inhibition, % at 10 µM; in the data active = inhibition above about 30%, passing the limit was not always enough; inconclusive = no clear call, values can overlap the other calls;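 also: 0% = vehicle neutral wells and 100% = reference inhibitor wells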
# N-glyco inh – N-linked glycosylation inhibition | D54 ERlucT glycosylation luciferase reporter, 24 h; percent of 100 nM tunicamycin response | reporter increase, % at 12.5 µM | 360,000 tested, 0.23% active | AID 588692;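 active = mean luciferase reporter signal, scaled so untreated is 0 and the glycosylation-blocking control 100, at or above a set limit in every replicate; inconclusive = mean reaches the limit but not every replicate does; inactive = mean below the limit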;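 also: luciferase carries N-glycosylation sites so blocking glycosylation raises the light; 0% = median of neutral control wells and 100% = median of 100 nM tunicamycin wells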
# F508del corr – correctors of CFTR F508del function in bronchial epithelial cells; activity (quench increase), % at 7.58 µM; 350,000 tested, 0.36% active; CFBE cells, YFP halide quenching; stimulated with forskolin plus potentiator P3; % fluorescence drop versus neutral controls;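 active = mean added fluorescence quench of at least 8% versus neutral control, with both replicates also reaching 8%; inconclusive = only one of the mean or replicate conditions met; inactive = mean below 8% and not both replicates reaching 8%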;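 also: cells transiently co-express mutant CFTR-F508del with the halide-sensitive YFP; corrector assay measuring rescue of mutant channel to the surface after 24 h compound exposure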
# RAD54 inh – blocks human RAD54 Holliday junction branch migration; Q92698; FAM/BHQ fluorescence; inhibition, % at 10.4 µM; 360,000 tested, 0.14% active; AID 602329;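 active = mean normalized replicate activity at least 40 and at least half of replicates scoring 40 or more; inconclusive = only one of the two criteria met; inactive = mean below 40 and under half of replicates reaching 40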;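 also: 0% = median of neutral control wells and 100% = median of positive control wells; inhibitors cause a drop in the FAM fluorescence signal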
# dFosB activator – enhances mouse delta FosB homodimer DNA binding. P13346. purified delta FosB, TAMRA-CDK5 oligo fluorescence polarization; percent of positive-control signal above neutral wells. activation, % at 25 µM. 340,000 tested, 0.99% active. AID 493131;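 active = mean activation above about 17%, with every replicate also reaching it, limit read from the data, passing the limit was not always enough; inconclusive = only one of the two conditions met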
# Target sequence (P13346 whole entry, looked up): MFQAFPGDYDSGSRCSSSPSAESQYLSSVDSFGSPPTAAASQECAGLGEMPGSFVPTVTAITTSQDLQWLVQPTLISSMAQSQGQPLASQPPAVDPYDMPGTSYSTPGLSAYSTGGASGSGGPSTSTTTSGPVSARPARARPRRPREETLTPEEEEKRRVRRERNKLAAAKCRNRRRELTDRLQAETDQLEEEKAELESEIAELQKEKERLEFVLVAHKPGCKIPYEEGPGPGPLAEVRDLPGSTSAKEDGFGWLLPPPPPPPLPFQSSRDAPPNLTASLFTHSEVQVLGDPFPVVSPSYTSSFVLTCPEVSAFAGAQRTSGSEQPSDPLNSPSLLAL
# RAD52 anneal inh – RAD52 (human) annealing inhibition; 360,000 tested, 0.46% active; inhibition, % at 18.7 µM; P43351; AID 651710; recombinant RAD52 DNA annealing, FRET fluorescence;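 active = every replicate showing at least 50% inhibition; inconclusive = mean inhibition at least 50% but not in every replicate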
# * = called active by the depositor; i = inactive; ? = inconclusive; . = no result shown.
SMILES,PvdQ acylase,N-glyco inh,F508del corr,RAD54 inh,dFosB activator,RAD52 anneal inh
Cc1cccc(OCCNC(=O)c2ccc(Cl)c(S(=O)(=O)NCc3cccnc3)c2)c1,-21,5,14*,-6,-6,-11
COCC(=O)Nc1ccc2c(c1)OC[C@@H](C)N(C(=O)CC1CC1)C[C@H](C)[C@H](OC)CN(C)C2=O,.,.,2,.,.,-6
CC(C)(C)S(=O)(=O)N1C[C@@H]2CC/C=C\C/C(c3ccccc3)=C\2[C@H]1CCO,-8,38*,1,-6,0,1
C[C@@H]1CN([C@@H](C)CO)C(=O)Cc2cc(NC(=O)CCN3CCOCC3)ccc2O[C@@H]1CN(C)S(=O)(=O)c1ccc(F)cc1,.,.,-2,-5,.,-3
CC(=O)c1cccc(Nc2cc(C)nc3c(C)cc(C)cc23)c1,-2,67*,.,.,-17,.
O=C(C[C@@H]1C=C[C@H](NC(=O)c2cccnc2)[C@@H](CO)O1)NCc1ccc(Cl)c(Cl)c1,.,.,1,-4,.,-3
O=C(Nc1ccccc1F)N1C[C@H]2[C@@H](c3ccccc31)[C@@H](CO)N2C(=O)c1ccccn1,.,.,9.7*,-1,.,12
C[C@@H]1CN([C@H](C)CO)C(=O)c2cc(/C=C/c3ccccc3)cnc2O[C@H]1CN(C)Cc1cccnc1,.,.,0,-6,.,4
O=C(NC1CC1)C1CCN(C2CCN(C(=O)Cc3ccc(F)cc3)CC2)CC1,4,0,0,-7,1,-27
Oc1ccc(/C=N/Nc2ccnc3cc(Cl)ccc23)c(O)c1,-6,-2,-8,5,?,-20
O=C(N[C@H]1CC[C@H](CCNS(=O)(=O)c2cccc(Cl)c2)O[C@@H]1CO)c1ccc(F)cc1,.,.,-4,8,.,-14
CCOc1ccccc1CNCc1ccc(C(=O)O)cc1,-9,2,-1,.,-2,-9
O=C(CCCl)Nc1nc2c(s1)CCc1ccccc1-2,-17,-5,8.8*,.,-3,-5
ON=C1c2cc(OCCN3CCCCC3)ccc2-c2ccc(OCCN3CCCCC3)cc21,-15,6,.,86*,?,.
CCOC(=O)N1CCC(NC(=S)Nc2ccc3nc(N4CCN(CC)CC4)cc(C)c3c2)CC1,4,-4,-3,.,-4,44
CCN(CC)C(=S)SSC(=S)N(CC)CC,-6,7,14*,2,5,-32
C[C@H](CO)N1C[C@H](C)[C@H](CN(C)Cc2ccncc2)OCCCC[C@H](C)Oc2ccc(NC(=O)Nc3ccc(F)cc3)cc2C1=O,.,.,-4,7,.,.
Cc1ccc(Cn2c(SCC(=O)Nc3cc(C)on3)nc3ccccc3c2=O)cc1,-14,-2,.,1,65*,.
Cc1ccc(C)c(NC(=O)C(OC(=O)c2cc[n+]([O-])cc2)c2ccccc2)c1 (stereo unspecified),-15,0,0,3,-3,-8
COc1ccc(-c2nc(-c3cccc(C)c3)no2)cc1OC,3,-2,10*,2,-3,-8
COc1cc(OC)cc(C(=O)N2CC(=O)Nc3ccccc32)c1,-11,23,8.7*,-6,-8,-31
COC(=O)C1CCN(C2CC(=O)N(c3cc(C)cc(C)c3)C2=O)CC1 (stereo unspecified),36*,0,-6,.,-8,-12
CCN1C(=O)c2cccc3c(S(=O)(=O)Nc4ccccn4)ccc1c23,-4,50*,.,5,1,.
CCCC(=O)Nc1ccc2c(c1)nc(CN1CCN(C(=O)OCC)CC1)n2CC,-9,14,12*,-12,0,-13
Cc1ccc(C)c(CSc2nc3[nH]ncc3c(=O)[nH]2)c1,-17,11,16*,.,-1,-4
SMILES,PvdQ acylase,N-glyco inh,F508del corr,RAD54 inh,dFosB activator,RAD52 anneal inh
CCc1cnc(N2[C@@H](C#N)[C@H](c3ccc(C#CCC4CCCC4)cc3)[C@@H]2CO)s1,.,.,2,-2,.,-55
COc1ccc(NC(=O)N2CCCCN3[C@H](CO)[C@H](c4ccc(-c5ccccc5F)cc4)[C@H]3C2)cc1,.,.,-2,22,.,57*
O=S(=O)(c1ccc(OCc2ccc(Br)cc2)cc1)N1CCOCC1,-12,-3,19*,-7,5,3
COc1ccc(NC(=O)N2CCCCN3[C@@H](CO)[C@@H](c4ccc(C5=CCCC5)cc4)[C@@H]3C2)cc1,.,.,-4,-13,.,54*
C[C@H](CO)N1C[C@H](C)[C@H](CN(C)C(=O)Nc2ccccc2)Oc2ccc(NC(=O)Cc3ccccc3)cc2C1=O,.,.,0,5,.,12
O=C(C[C@@H]1CC[C@@H]2[C@H](COC[C@@H](O)CN2C(=O)c2ccccc2F)O1)NCc1ccccc1,.,.,0,-25,.,-46
CCN(CC)CCCNc1ccc2ncn3c4ccc(O)cc4c(=O)c1c23,-3,81*,20*,.,38*,i
C[C@H](CO)N1C[C@H](C)[C@H](CN(C)Cc2ccc(Cl)c(Cl)c2)Oc2ccc(NC(=O)C3CCCCC3)cc2CC1=O,.,.,10*,-1,.,-7
Cc1ccc(NC(=O)Cc2nc(-c3c[nH]c(C(=O)N4CCCC4)c3)cs2)c(C)c1,-22,0,8.8*,-3,-8,-36
Cc1ccc(S(=O)(=O)N(C)C[C@@H]2Oc3ncc(-c4ccncc4)cc3C(=O)N([C@H](C)CO)C[C@H]2C)cc1,.,.,0,.,.,11
COc1ccccc1NC(=O)Nc1ccc2c(c1)C(=O)N(C)C[C@@H](OC)[C@H](C)CN(Cc1ccccc1Cl)[C@H](C)CO2,.,.,-1,-7,.,-14
COc1ccc(C(=O)c2ccc(OC)cc2OC)cc1,22,12,?,-2,0,-3
O=S(=O)(c1ccc(-c2ccccc2)cc1)N1CCN(Cc2cccc(OCCO)c2)CC1,.,.,5,.,.,28
Oc1oc(-c2ccccc2)nc1/C=N/c1ccccn1,12,-3,.,1,-2,-27
C[C@@H]1CCCCO[C@@H](CN(C)Cc2ccc3c(c2)OCO3)[C@H](C)CN([C@@H](C)CO)C(=O)c2cc(NC(=O)Nc3ccc(C(F)(F)F)cc3)ccc2O1,.,.,-2,7,.,51*
CO[C@H]1CN(C)C(=O)c2cc(NC(=O)C3CCC3)ccc2OC[C@@H](C)N(C(=O)NC(C)C)C[C@H]1C,.,.,-5,9,.,3
N#Cc1cccnc1Nc1ccc(Cl)cc1,32*,1,0,-4,1,7
COc1cccc(NC(=O)Nc2ccc3c(c2)C(=O)N(C)C[C@@H](OC)[C@@H](C)CN(C)[C@@H](C)CO3)c1,.,.,1,5,.,88*
NC(=O)c1c(NC(=O)Cn2nc(C(=O)O)c3ccccc3c2=O)sc2c1CCCC2,-18,1,-1,.,91*,-10
CS(=O)(=O)N1C[C@H](O)COC[C@@H]2O[C@@H](CC(=O)NCc3ccc(-c4ccccc4)cc3)CC[C@H]21,.,.,1,7,.,78*
O=C(Nc1ccc(C(F)(F)F)cc1)N[C@H]1C=C[C@H](CC(=O)N2CCCCC2)O[C@H]1CO,.,.,1,-5,.,3
Cc1cc(C)c2c(=O)[nH]c(SCC(=O)Nc3ccccc3)nc2n1,2,2,.,-1,-8,.
